{
  "source": "PubChem BioAssay (EPA / NIEHS)",
  "note": "Several values for one entry are separate records, joined by “and”; a condition that tells them apart may be missing. Equal entries are not always repeated. The source holds several records for some structures; these can differ, active in one and inactive in another. Activity calls are given as the source filed them. The calls were made as follows: active = hit-call score of the fitted dose curve at least 0.9, where 1 is the maximum; inactive = score below 0.9.",
  "data": [
    {"assay": "ATG_NF_kB_CIS: Attagene CIS-FACTORIAL HepG2 Assay for human Nuclear Factor Kappa B (NF-kB) (AID 2282991)", "conditions": "HepG2 Attagene cis-factorial NF-kB reporter mRNA; actives raise or lower the signal", "method": "ATG_CIS is a cell-based, multiplexed-readout assay that uses HepG2, a human liver cell line, with measurements taken at 24 hours after chemical dosing in a 24-well plate.ATG_NF_kB_CIS is one of 52 assay component(s) measured or calculated from the ATG_CIS assay. It is designed to make measurements of mRNA induction, a form of inducible reporter, as detected with fluorescence intensity signals by Reverse transcription polymerase chain reaction (RT-PCR) and Capillary electrophoresis technology.Data from the assay component ATG_NF_kB_CIS was analyzed into 1 assay endpoint. This assay endpoint, ATG_NF_kB_CIS, was analyzed with bidirectional fitting relative to DMSO as the negative control and baseline of activity. Using a type of inducible reporter, measures of mRNA for gain or loss-of-signal activity can be used to understand the reporter gene at the transcription factor-level as they relate to the gene NFKB1. Furthermore, this assay endpoint can be referred to as a primary readout, because this assay has produced multiple assay endpoints where this one serves a reporter gene function. To generalize the intended target to other relatable targets, this assay endpoint is annotated to the dna binding intended target family, where the subfamily is NF-kappa B.\nHuman liver HepG2 cells are transiently transfected with multiple reporter transcription units (MRTUs) in 6-well plates using FuGene 6 reagent (Roche; 3 ml FuGene/1 mg DNA). The MRTU constructs are regulated by a cis-regulating element (promoter). […] A major difference between the CIS and TRANS system is that in CIS activities of endogenous TFs are measured, whereas the TRANS assay evaluates changes in activities of exogenous, chimeric NR-Gal4 proteins. […] At the end of 24 hour incubation, total RNA was isolated using TriZol reagent (Invitrogen). The isolated RNA is then reverse-transcribed using oligo(dT) primer and Mo-MLV reverse transcriptase (Invitrogen) with DNAse I (Ambion) treatment for 30 min. The one-tenth of the produced cDNA was amplified by PCR using Taq DNA polymerase (Invitrogen) and two reporter sequence-specific primers. The PCR products were fluorescently labeled by primer extension with 6-arboxyfluorescein (6-FAM) 5'-labeled reporter sequence-specific primer (2 min at 95 C, 20 s at 68 C and 10 min at 72 C) and these products were digested with 5U of HpaI (New England Biolabs) for 2h at 37 C. The fragments were purified using Qiaquick PCR columns (Qiagen), analyzed on an ABI 3130xL genetic analyzer (Applied Biosystems) with peak positions identified by using a set of X-rhodamine (ROX)-labeled MapMarker1000 molecular weight standards (BioVentures). The raw capillary electrophoresis data was processed using Attagraph software (Attagene).", "values": [
      {"smiles": "CCn1nc(C)c2c1C(=O)NCC(c1ccc(O)cc1)=N2", "outcome": "inactive"},
      {"smiles": "S=P(N1CC1)(N1CC1)N1CC1", "outcome": "inactive"},
      {"smiles": "COc1cc2c(c(OC)c1OC)-c1ccc(OC)c(=O)cc1[C@@H](NC(C)=O)CC2", "outcome": "inactive"},
      {"smiles": "CCc1ccc(O)c(C(C)(C)C)c1", "outcome": "inactive"},
      {"smiles": "CC(C)CC(C)O", "note": "(stereo not given)", "outcome": "inactive"},
      {"smiles": "FC(F)C(F)(F)COCC1CO1", "note": "(stereo not given)", "outcome": "inactive"},
      {"smiles": "CCCCN1C(=O)[C@@H]([C@H](O)C2CCCCC2)NC(=O)C12CCN(Cc1ccc(Oc3ccc(C(=O)O)cc3)cc1)CC2", "AC50": "53.4 µM (active)"},
      {"smiles": "NCC(F)(F)C(F)(F)C(F)(F)C(F)(F)F", "outcome": "inactive"},
      {"smiles": "OCc1c[nH]c2ccccc12", "AC50": "25.5 µM (active)", "outcome": "inactive"},
      {"smiles": "NC(=O)N(O)[C@@H]1COc2cc(OCc3ccccc3)ccc21", "outcome": "inactive"},
      {"smiles": "CCCOc1ccc(S(=O)(=O)N2CCN(CC)CC2)cc1-c1nc2c(CC)n(Cc3ccccn3)nc2c(=O)[nH]1", "AC50": "51 µM (active)"},
      {"smiles": "O=C(O)c1ccc2c(c1)nc(C(=O)NC1CCN(C3CC3)CC1)n2Cc1cc(-c2ccc(Cl)s2)on1", "outcome": "inactive"},
      {"smiles": "OCc1ccccc1", "outcome": "inactive"},
      {"smiles": "NC(=O)NN=Cc1ccc([N+](=O)[O-])o1", "outcome": "inactive"},
      {"smiles": "CC(=O)c1ccccc1", "outcome": "inactive"},
      {"smiles": "FC(F)(F)C(F)(F)C(F)(F)C(F)(F)C(F)(F)C(F)(F)I", "outcome": "inactive"},
      {"smiles": "O=C(N[C@H](CO)[C@H](O)c1ccc([N+](=O)[O-])cc1)C(Cl)Cl", "outcome": "inactive"},
      {"smiles": "OC(O)(C(F)C(O)(O)C(F)(F)F)C(F)(F)F", "AC50": "16.6 µM (active) and 7.74 µM (active)"},
      {"smiles": "Cc1nc(-c2ccccn2)ncc1C(=O)Nn1cc(C)c2cc(F)ccc21", "outcome": "inactive"},
      {"smiles": "Cc1ccc(S(=O)(=O)NC(=O)NN2CCCCCC2)cc1", "outcome": "inactive"},
      {"smiles": "c1ccc2cc3ccccc3cc2c1", "outcome": "inactive"},
      {"smiles": "OC[C@H]1O[C@@](CO)(O[C@H]2O[C@H](CO)[C@@H](O)[C@H](O)[C@H]2O)[C@@H](O)[C@@H]1O", "outcome": "inactive"},
      {"smiles": "COS(C)(=O)=O", "outcome": "inactive"},
      {"smiles": "O=S(=O)(O)CCC(F)(F)C(F)(F)C(F)(F)C(F)(F)C(F)(F)C(F)(F)F", "outcome": "inactive"},
      {"smiles": "O=C(O)c1cccc(C[C@@H]2COc3ccc(OCc4nc5cc(F)ccc5s4)cc3[C@@H]2O)c1", "AC50": "100 µM (active)"},
      {"smiles": "Cc1nccn1-c1ccc(Sc2cccc(C3(C(N)=O)CCOCC3)c2)cc1", "outcome": "inactive"},
      {"smiles": "O=C(NO)C1(NS(=O)(=O)c2ccc(Oc3ccc(F)cc3)cc2)CCOCC1", "outcome": "inactive"},
      {"smiles": "C[Si](C)(C)C(F)(F)C(F)(F)C(F)(F)F", "outcome": "inactive"},
      {"smiles": "OCCC(F)(F)C(F)(F)C(F)(F)C(F)(F)F", "outcome": "inactive"},
      {"smiles": "O=C(Cl)C(F)(F)C(F)(F)C(F)(F)C(=O)Cl", "outcome": "inactive"},
      {"smiles": "OC(Cn1cncn1)(Cn1cncn1)c1ccc(F)cc1F", "outcome": "inactive"},
      {"smiles": "CCN(CC)C(=S)SSC(=S)N(CC)CC", "AC50": "27.6 µM (active)"},
      {"smiles": "O=C(O)CO", "outcome": "inactive"},
      {"smiles": "CCCCC(CC)C(=O)OCCOCCOCCOC(=O)C(CC)CCCC", "note": "(stereo not given)", "outcome": "inactive"},
      {"smiles": "NNC(=O)c1ccncc1", "outcome": "inactive"},
      {"smiles": "O=C(O)[C@H](O)[C@@H](O)C(=O)O", "outcome": "inactive"},
      {"smiles": "CCCCCCCCCCCCCCO", "outcome": "inactive"},
      {"smiles": "c1ccc2c(c1)-c1cccc3c1c-2cc1ccccc13", "outcome": "inactive"},
      {"smiles": "OC(CCl)CCl", "outcome": "inactive"}
    ]}
  ]
}
